The text below walks through data of PubChem BioAssay (EPA / NIEHS).

Each structure is given as a SMILES string. Results filed as inconclusive are left out. The source made the active and inactive calls. The calls were made as follows: active = hit-call score of the fitted dose curve at least 0.9, where 1 is the maximum; inconclusive = response in the unintended direction; inactive = score below 0.9.

Read-out in the assay: sulfotransferase (SULT2A), SULT2A1 (gene 6822)
Briefly: CLD_SULT2A_6hr: CellzDirect (CLD) Gene Expression Assay for sulfotransferase (SULT2A) at 6 hours (AID 2283669).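 Also: hits raise transcript level above the DMSO vehicle baseline.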 As to the method:
CLD_6hr is a cell-based, multiplexed-readout assay that uses hepatocyte, a human liver primary cell, with measurements taken at 6 hours after chemical dosing in a 96-well plate.CLD_SULT2A_6hr is one of 16 assay component(s) measured or calculated from the CLD_6hr assay. It is designed to make measurements of mRNA induction, a form of inducible reporter, as detected with chemiluminescence signals by Quantitative Nuclease Protection Assay (qNPA) technology.Data from the assay component CLD_SULT2A_6hr was analyzed at the endpoint, CLD_SULT2A_6hr, in the positive analysis fitting direction relative to DMSO as the negative control and baseline of activity. Using a type of inducible reporter, gain-of-signal activity can be used to understand changes in the reporter gene as they relate to the gene SULT2A1. Furthermore, this assay endpoint can be referred to as a primary readout. To generalize the intended target to other relatable targets, this assay endpoint is annotated to the transferase intended target family, where subfamily is sulfotransferase.
Human hepatocyte cultures were treated daily for two consecutive days with fresh dosing solutions containing appropriate concentrations of the 320 ToxCast chemicals (chemical identities were blinded to CellzDirect and other ToxCast collaborators), vehicle control (0.2% DMSO), and positive control inducers as summarized in Table 1. Due to the large number of treatment groups and chemicals examined, the ToxCast chemicals were divided into two groups (spanning two independent cultures of hepatocytes from separate donor preparations (Hu778: ToxCast plates 1 and 2; Hu776: ToxCast plates 3 and 4). Each preparation of human hepatocyte cultures was treated with respective vehicle control, medium only control, set of six positive controls/reference chemicals for the five hepatic receptor pathways, and a subset of eight of the ToxCast chemicals (indoxacarb, pyrithiobac-sodium, norflurazon, cyhalofop-butyl, methomyl, thiram, acetochlor, and propiconazole). These replicate data, coupled with internal replicates designed within the blinded ToxCast chemical library, provided additional data to evaluate interindividual differences between hepatocyte preparations and their potential impact on chemical profiles.Cell morphology and integrity were evaluated using phase-contrast microscopy as an indicator of hepatocyte cell health (Tyson & Green, 1987). Cultures for each treatment group (i.e., media, vehicle [0.2% DMSO], positive control inducers [multiple concentrations], and the ToxCast chemicals [multiple concentrations]) were observed and cell morphology was assessed relative to vehicle control cultures at each harvest time point (0, 6, 24, or 48 h). […] Images were evaluated at the conclusion of the study to assess changes in cell integrity and account for the effects of chemical exposure on uncharacteristic changes in concentration-dependent gene expression profiles. The results from these determinations of apparent cytotoxicity were annotated (yes/no) alongside the corresponding qNPA data for reference.At the conclusion of each treatment period, hepatocyte cultures (96-well) were washed with 1 volume of HBSS, lysed by addition of 25 ul ArrayPlate lysis buffer (HTG, Tucson, AZ), and 70 ul/well of Denaturation Oil, denatured by incubation at 95C for 10 min, and frozen at approximately -70C until analysis by nuclease protection assay (qNPA) (Roberts et al., 2007). For qNPA analysis, cell lysates were thawed at 50C for approximately 30 min, qNPA probes were added, and samples were incubated at 95C for 10 min to begin the detection process by denaturing the target RNA, dissociating the duplexes and secondary structure hybridization. At the conclusion of the hybridization period, S1 nuclease reagent was added to each sample to digest all nonprotected nucleotides at 50C for 60-90 min. […]
Take `Nc1nc(N)nc(NC2CC2)n1`: the outcome was inactive.

For the compound `C#CC(C)(C)NC(=O)c1cc(Cl)cc(Cl)c1`, the result was inactive.

For the compound `Cc1nn(-c2cc(NS(C)(=O)=O)c(Cl)cc2Cl)c(=O)n1C(F)F`, the call was inactive.

For `COc1cccc(C(=O)NN(C(=O)c2cc(C)cc(C)c2)C(C)(C)C)c1C`, the compound was classed as inactive.

On to `FC(F)C(F)(F)OCC(Cn1cncn1)c1ccc(Cl)cc1Cl` (stereo not given), for which the result was inactive.

As for `CNC(=O)ON=C(C)SC`, the compound was classed as inactive.

In the case of `CN(C)NC(=O)CCC(=O)O`, the compound was classed as inactive.

For the compound `CCOP(=S)(OCC)Oc1cc(C)nc(C(C)C)n1`, the result was inactive.

For `CNC(=O)ON=C(SC)C(=O)N(C)C`, the call was inactive.

In the case of `CN1COCN(Cc2cnc(Cl)s2)C1=N[N+](=O)[O-]`, the outcome was inactive.

As for `COP(=O)(OC)OC(Br)C(Cl)(Cl)Br` (stereo not given), the compound was classed as inactive.

Turning to `C[Si](Cn1cncn1)(c1ccc(F)cc1)c1ccc(F)cc1`, the compound was classed as inactive.

With `CCOC(=O)COc1cc(-c2nn(C)c(OC(F)F)c2Cl)c(F)cc1Cl`, the compound was called inactive.

With `O=[N+]([O-])c1cc(C(F)(F)F)c(Cl)c([N+](=O)[O-])c1Nc1ncc(C(F)(F)F)cc1Cl`, the result was inactive.

In the case of `CCCCSP(=O)(SCCCC)SCCCC`, the compound was called inactive.

As to `CCCCN(CC)c1c([N+](=O)[O-])cc(C(F)(F)F)cc1[N+](=O)[O-]`, the outcome was inactive.

Turning to `CCc1cccc(C)c1N(C(=O)CCl)C(C)COC` (stereo not given), the outcome was inactive.

`CCC(=NOC/C=C/Cl)C1=C(O)CC(C2CCOCC2)CC1=O` (stereo not given): the compound was called inactive.

Take `CC(=NC#N)N(C)Cc1ccc(Cl)nc1`: the compound was called inactive.

Turning to `N#CSCSC#N`, the result was inactive.

Regarding `Cc1ccn2nc(S(=O)(=O)Nc3c(F)cccc3F)nc2n1`, the compound was classed as inactive.

As to `CNc1cnn(-c2cccc(C(F)(F)F)c2)c(=O)c1Cl`, the outcome was inactive.

With `CSC1=N[C@@](C)(c2ccccc2)C(=O)N1Nc1ccccc1`, the compound was classed as inactive.

As for `CSc1nnc(C(C)(C)C)c(=O)n1N`, the compound was classed as inactive.

Consider `CCCSP(=O)(OCC)Oc1ccc(Br)cc1Cl` (stereo not given), for which the compound was classed as inactive.

With `CCOP(=S)(OCC)OC(Cl)C(Cl)(Cl)Cl` (stereo not given), the result was inactive.

With `CCC(CC)Nc1c([N+](=O)[O-])cc(C)c(C)c1[N+](=O)[O-]`, the compound was classed as inactive.

Consider `CCOP(=S)(OCC)SCCSCC`, for which the compound was classed as inactive.

For the compound `CCc1cccc(CC)c1N(COC)C(=O)CCl`, the compound was called inactive.

With `CCCSP(=O)(OCC)SCCC`, the compound was called inactive.

Regarding `C#CCC1=C(C)C(OC(=O)C2C(C=C(C)C)C2(C)C)CC1=O` (stereo not given), the call was inactive.

For `C=C(C)[C@H]1Cc2c(ccc3c2O[C@@H]2COc4cc(OC)c(OC)cc4[C@@H]2C3=O)O1`, the compound was called inactive.

With `CSc1nc(NC(C)C)nc(NC(C)C)n1`, the call was inactive.

Take `COP(=O)(OC)SCn1c(=O)oc2cc(Cl)cnc21`: the call was inactive.

For the compound `CCCOCC(=Nc1ccc(Cl)cc1C(F)(F)F)n1ccnc1`, the call was inactive.

Take `CC(C)N(C(=O)SCC(Cl)=C(Cl)Cl)C(C)C`: the compound was called inactive.

As to `CCOP(=S)(OCC)Oc1ccc2c(C)c(Cl)c(=O)oc2c1`, the result was inactive.

As to `CC(C)[C@H](C(=O)O[C@H](C#N)c1cccc(Oc2ccccc2)c1)c1ccc(Cl)cc1`, the compound was classed as inactive.

Turning to `COP(=O)(NC(C)=O)SC` (stereo not given), the outcome was inactive.

Regarding `CC1=NNC(=O)N(/N=C/c2cccnc2)C1`, the compound was called inactive.
